Rows were chosen to be rich in hits. Some 1.8% of all compounds tested hit in one or more screens of this group.
Yp Topo-I inh – Y. pestis Topo-I inhibition via cleavage products; Y. pestis Topo-I cleavage product accumulation, plate reader; activity, % at 10 µM; hit rate 0.064% among 360,000; in the data active = activity above about 50%, passing the limit was not always enough
Vc quorum ag – quorum light induction in luxS cqsA deficient V. cholerae; activation, % at 18.7 µM; V. cholerae BH1578 lux reporter, luminescence, 6 h; hit rate 0.16% among 350,000; in the data active = activation mostly above about 9.7%, no sharp cut-off
MazF activator – MazEF (E. coli) toxin RNase activation; P0AE70; FAM/BHQ RNA-DNA oligo cleavage fluorescence, 5 h; activation, % at 20 µM; hit rate 0.32% among 350,000; AID 504720; in the data active = activation above about 50%
Target sequence (P0AE70 whole entry, looked up): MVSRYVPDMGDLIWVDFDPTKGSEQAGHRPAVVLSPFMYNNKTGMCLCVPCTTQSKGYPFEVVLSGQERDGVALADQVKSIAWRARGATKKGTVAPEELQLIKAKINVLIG
VHR inh abs – inhibitors of human VHR1 phosphatase (DUSP3) | P51452 | recombinant VHR phosphatase, pNPP absorbance | inhibition, % at 13.3 µM | hit rate 0.52% among 290,000; in the data active = inhibition above about 50%
Target sequence (P51452 whole entry, looked up): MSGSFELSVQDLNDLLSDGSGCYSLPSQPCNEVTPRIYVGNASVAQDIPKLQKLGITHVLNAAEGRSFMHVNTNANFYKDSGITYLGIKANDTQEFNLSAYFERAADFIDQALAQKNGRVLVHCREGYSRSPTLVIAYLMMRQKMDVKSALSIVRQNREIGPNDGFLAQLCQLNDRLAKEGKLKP
PrPC surface inh – reduces human prion protein on the cell surface. AID 720596. hit rate 0.43% among 370,000. cell surface PrPC, TR-FRET read-out. inhibition, % at 13.8 µM; in the data active = inhibition above about 24%; note: 0% = median of the test wells and 100% = reference compound wells
CCHF vOTU inh-1 – CCHFV vOTU protease inhibition; inhibition, % at 11.5 µM; Pep-AMC fluorescence; hit rate 0.55% among 370,000; AID 651958; note: 0% = vehicle wells with enzyme and 100% = no enzyme wells
CCHF vOTU inh-2 – confirmation of CCHF virus vOTU protease inhibitors. shares compounds with CCHF vOTU inh-1. Recombinant CCHFV vOTU, Pep-AMC fluorescence. inhibition, % at 11.5 µM. hit rate 17% among 1,900
An asterisk follows results filed as active. Cut-off read from the data, not from the text of the source, unless noted: active = inhibition above about 30%; inactive = the rest.

Screening CC1(C)CC(NC(=O)c2ccc(Cl)cc2)CC(C)(C)N1 returned Yp Topo-I inh 1.0, Vc quorum ag inactive, MazF activator 2.5, VHR inh abs 35.7, PrPC surface inh -3.9 and CCHF vOTU inh-1 -11.9.
CC(=O)N1CCc2cc(S(=O)(=O)NC3CCN(C(=O)CCl)CC3)ccc21 was read as PrPC surface inh -4.7 and CCHF vOTU inh-1 -7.1.
`CN(C)c1ccc(-c2ccnc3c2CC(C)(C(=O)Nc2cccc(OC(F)(F)F)c2)O3)cc1` (centres undefined) gave Yp Topo-I inh 9.3, Vc quorum ag -0.8, PrPC surface inh -1.0 and CCHF vOTU inh-1 3.7.
O=C(COC(=O)c1ccc([N+](=O)[O-])s1)NC(=O)NCc1ccccc1 was read as Yp Topo-I inh -0.8, Vc quorum ag inactive, MazF activator 1.7, VHR inh abs 22.5, PrPC surface inh -34.0, CCHF vOTU inh-1 53.1* and CCHF vOTU inh-2 48.4*.
For COc1cc(NC(C)CCCN)c2ncccc2c1Oc1ccccc1 (centres undefined) the results were Yp Topo-I inh -9.1, Vc quorum ag -0.3, MazF activator 12.3, VHR inh abs -1.2, PrPC surface inh 3.9, CCHF vOTU inh-1 29.9* and CCHF vOTU inh-2 -3.0.
Screening CCOc1ccc2noc3c2c1C(=O)c1ccccc1-3 returned Yp Topo-I inh -8.0, Vc quorum ag -2.8, MazF activator -1.9, VHR inh abs 7.2, PrPC surface inh -39.3, CCHF vOTU inh-1 86.6* and CCHF vOTU inh-2 36.7*.
For O=C(O)CC/C(=C\c1ccccc1[N+](=O)[O-])c1nc2ccccc2s1 the results were Yp Topo-I inh -4.1, Vc quorum ag -1.3, MazF activator -8.3, VHR inh abs 5.9, PrPC surface inh -5.7 and CCHF vOTU inh-1 -6.6.
`CCN(C[C@H]1N[C@@](CC)(C(=O)OC)[C@H]2C(=O)N(Cc3ccccc3)C(=O)[C@@H]12)S(=O)(=O)c1ccc(OC)cc1` gave Yp Topo-I inh -12.4, Vc quorum ag inactive, MazF activator 8.9, PrPC surface inh -2.3, CCHF vOTU inh-1 32.9* and CCHF vOTU inh-2 -10.0.
CC(Sc1n[nH]c(N)n1)C(=O)NC1CCCCC1C (centres undefined) was read as Yp Topo-I inh 10.4, Vc quorum ag inactive, MazF activator -3.2, VHR inh abs 19.2, PrPC surface inh 2.2 and CCHF vOTU inh-1 -10.5.
CCCCOCCCNC(=O)C[C@H]1C[C@@]2(C(=O)OC)C(=C[C@H](C(C)(C)C)O[C@@H]2C)N(Cc2ccc3c(c2)OCO3)C1=O was read as PrPC surface inh 8.4, CCHF vOTU inh-1 37.4* and CCHF vOTU inh-2 17.7.
O=S1(=O)CC(N2CCN(c3ccccn3)CC2)CN1C1CCCCC1 (centres undefined) was read as PrPC surface inh 2.2 and CCHF vOTU inh-1 3.5.
`O=C(Nc1cccc(F)c1)O[C@@H]1CC[C@@]23CCCN2C(=O)CCC[C@H]3C1` gave PrPC surface inh 2.1.
`CCc1cccc(NC(=O)CN(C)S(=O)(=O)c2cccc3nsnc23)c1` gave Yp Topo-I inh 1.6, Vc quorum ag inactive, MazF activator 4.2, VHR inh abs -9.4, PrPC surface inh -17.1, CCHF vOTU inh-1 36.4* and CCHF vOTU inh-2 -3.4.
CC(CN1CCCCC1)NC(=O)c1scnc1-c1ccccc1 (centres undefined) was read as PrPC surface inh 0.6 and CCHF vOTU inh-1 -9.9.
`CCCCOCCCNC(=O)C[C@H]1C[C@@]2(C(=O)OC)C(=C[C@H](C(C)(C)C)O[C@@H]2C)N(Cc2cccc3ccccc23)C1=O` gave PrPC surface inh 0.6, CCHF vOTU inh-1 34.6* and CCHF vOTU inh-2 4.9.
`O=C(O)CC12CC3CC(C1)CC(n1ncc(N4CCC5(CC4)OCCO5)c(Cl)c1=O)(C3)C2` gave Yp Topo-I inh -5.2, Vc quorum ag -0.8, MazF activator 4.3, VHR inh abs 21.7, PrPC surface inh -15.8 and CCHF vOTU inh-1 -1.4.
CC1([N+](=O)[O-])COP(=O)(Nc2cccc(Cl)c2)OC1 (centres undefined) was read as Yp Topo-I inh -5.8, Vc quorum ag inactive, MazF activator 8.2, PrPC surface inh -3.7, CCHF vOTU inh-1 38.1* and CCHF vOTU inh-2 -18.4.
Screening C#CCNC(=O)C[C@H]1C[C@@]2(C(=O)OC)C(=C[C@H](C3CCCC3)O[C@@H]2C)N(CCCCCCCC)C1=O returned PrPC surface inh 4.2, CCHF vOTU inh-1 39.1* and CCHF vOTU inh-2 23.5.
`CCCC[C@H]1COCCS(=O)(=O)N1Cc1cccc([N+](=O)[O-])c1` gave Yp Topo-I inh -1.5, Vc quorum ag -4.5, MazF activator 5.5, VHR inh abs 32.1, PrPC surface inh -14.7 and CCHF vOTU inh-1 2.7.
Screening CCc1nc2c(OCCC3CCCCC3)cccn2c1N(C)C(=O)CC(C)C returned Yp Topo-I inh 24.2, Vc quorum ag -0.7, PrPC surface inh 4.8 and CCHF vOTU inh-1 17.8.
For N#CCC[C@H]1CC[C@]2(CCCN(C(=O)c3ccco3)C2)O1 the results were PrPC surface inh 7.4 and CCHF vOTU inh-1 1.6.
`CC(=O)c1ccc(NC2=C(N3CCOCC3)C(=O)c3ccccc3C2=O)cc1` gave Yp Topo-I inh -6.6, Vc quorum ag inactive, MazF activator 8.6, VHR inh abs 31.1, PrPC surface inh -6.3, CCHF vOTU inh-1 93.1* and CCHF vOTU inh-2 67.3*.
CCN(C(=O)CN1CCN(c2nc(-c3ccccc3)cs2)CC1)c1ccccc1C was read as PrPC surface inh 3.6 and CCHF vOTU inh-1 11.9.
Cc1ccc(S(=O)(=O)CCC(=O)NCCN2C(=O)S/C(=C\c3ccccc3)C2=O)cc1 was read as Yp Topo-I inh 29.8, Vc quorum ag 1.6, MazF activator -12.1, VHR inh abs 4.6, PrPC surface inh -1.3, CCHF vOTU inh-1 40.2* and CCHF vOTU inh-2 -16.4.
Screening COc1ccc(-c2[nH]n(-c3ccc([N+](=O)[O-])cc3)c(=O)c2C=NCc2ccncc2)cc1 returned Yp Topo-I inh -1.4, Vc quorum ag 0.2, MazF activator 2.7, VHR inh abs 20.4, PrPC surface inh -2.5 and CCHF vOTU inh-1 9.0.
COC(=O)[C@]12C[C@H](CC(=O)NCc3cccc(C(F)(F)F)c3)C(=O)N(Cc3ccco3)C1=C[C@H](C(C)(C)C)O[C@@H]2C was read as PrPC surface inh 10.7, CCHF vOTU inh-1 32.2* and CCHF vOTU inh-2 4.9.

Screening results (PubChem)
